{"source": "PubChem BioAssay AID651591", "about": "(Broad Institute, 2012)", "note": "Results with a measured potency or affinity are listed apart. Activity calls are given as the source filed them.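 Rule for the calls: active = compounds lowering cell ATP signal whose fitted half-effect dose is at most a set limit; inconclusive = flat fit showing moderate signal loss, or unreliable curve fit; inactive = the rest, including signal increases.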", "data": [{"assay": "cytotoxicity in MITF-independent A375 cells – cell-based, CellTiter-Glo luminescence, dry powder, set 9, counter-screen for MITF modulator project, dose response (AID 651591)", "conditions": "A375 melanoma viability, CellTiter-Glo ATP luminescence, 24 h; series mostly up to 35 µM", "values": [{"smiles": "O=C1C=C(NS(=O)(=O)c2cccs2)C(=O)c2ccccc21", "outcome": "inactive"}, {"smiles": "NC1=C(NS(=O)(=O)c2ccc(Br)s2)C(=O)c2ccccc2C1=O", "outcome": "inactive"}, {"smiles": "NC1=C(NS(=O)(=O)c2ccccc2)C(=O)c2ccccc2C1=O", "outcome": "inactive"}, {"smiles": "O=C1C(Nc2ccccc2)=C(c2ccccc2)C(=O)c2ccccc21", "outcome": "inactive"}, {"smiles": "O=C1C=C(NS(=O)(=O)c2ccccc2)C(=O)c2ccccc21", "outcome": "inactive"}, {"smiles": "CC(C)N1CCN(C2=C(Nc3ccc(F)cc3F)C(=O)c3ccccc3C2=O)CC1", "outcome": "inactive"}, {"smiles": "O=C1C=C(NS(=O)(=O)c2ccc(Br)cc2)C(=O)c2ccccc21", "outcome": "inactive"}, {"smiles": "NC1=C(NS(=O)(=O)c2ccc(Br)cc2)C(=O)c2ccccc2C1=O", "outcome": "inactive"}]}]}
